# MITF inh: MITF inhibitors, primary screen, biochemical, AlphaScreen, human. Microphthalmia-associated transcription factor (Homo sapiens), O75030. AlphaScreen MITF homodimerization, bead proximity signal. inhibition, % at 2.6 µM. 0.91% of 650,000 active. AID 1259374, 2018; in the data active = inhibition above about 50%;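 also: 0% = vehicle wells with protein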
# GPR151 activ: activators of human GPR151, primary screen, cell-based, PathHunter beta-arrestin, luminescence; 1% of 650,000 active; PathHunter beta-arrestin GPR151 cells; activation, % at 11.2 µM; G-protein coupled receptor 151 (Homo sapiens), Q8TDV0; in the data active = activation above about 4.9%;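 also: 0% = median of compound wells and 100% = cells with positive control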
# Target sequence (Q8TDV0 whole entry, looked up): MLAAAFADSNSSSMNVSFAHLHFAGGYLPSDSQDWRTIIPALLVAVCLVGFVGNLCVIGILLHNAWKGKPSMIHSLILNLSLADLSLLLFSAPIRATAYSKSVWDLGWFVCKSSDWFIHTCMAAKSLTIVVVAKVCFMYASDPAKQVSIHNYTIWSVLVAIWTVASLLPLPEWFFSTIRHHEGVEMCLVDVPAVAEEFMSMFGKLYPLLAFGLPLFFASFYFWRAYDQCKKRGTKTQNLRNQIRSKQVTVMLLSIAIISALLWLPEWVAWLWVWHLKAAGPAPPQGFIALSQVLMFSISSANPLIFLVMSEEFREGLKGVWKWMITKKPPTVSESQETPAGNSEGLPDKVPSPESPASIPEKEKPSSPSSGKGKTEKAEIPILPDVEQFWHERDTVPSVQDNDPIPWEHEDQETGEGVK
# TEAD-YAP inh: TEAD-YAP interaction inhibition, primary screen, TEAD-YAP interaction inhibitor project, luminescence, HEK-TIYL cells; AID 1259422, 2018; 1.4% of 640,000 active; inhibition, % at 9.12 µM; TEAD-Gal4/YAP UAS-luciferase luminescence; in the data active = inhibition above about 32%;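 also: 0% = median of test compound wells and 100% = reference inhibitor wells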
# FBW7 activator: FBW7 E3 ligase activators, primary screen, biochemical, AlphaScreen, human | AID 1259310, 2017 | normalized activity (activation), % at 26.1 µM | 0.13% of 650,000 active | F-box/WD repeat-containing protein 7 (Homo sapiens), Q969H0 | AlphaScreen FBW7–phospho-cyclin E peptide binding, activator screen; in the data active = normalized activity above about 1.9%;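 also: purified mutant Fbw7 with reduced substrate affinity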
# GPR151 confirm: GPR151 activators, triplicate retest, confirmation, cell-based, PathHunter beta-arrestin, luminescence; activation, % at 11.2 µM; shares compounds with GPR151 activ; GPR151 PathHunter beta-arrestin cells, 90 min; % of EA-reagent control over plate median; 6,700 tested, under 10 active;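 active = mean percent activation across replicates above the confirmation screen cutoff of 4.91%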
# GPR119 ag: GPR119 activators in beta-arrestin cells, counter-screen for GPR151 activator project, cell-based, PathHunter beta-arrestin, luminescence, triplicate. 0.3% of 6,700 active. shares compounds with GPR151 activ. AID 1508611, 2020. 90 min; 0 = compound-well median, 100 = enzyme-acceptor control. activation, % at 11.2 µM;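 active = mean percent activation in the counterscreen above 29.09%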;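 also: counterscreen on off-target GPR119 to flag nonselective hits from the GPR151 activator screen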
# * hit, by the source's call; · = no result shown. This is a sample that favours compounds with a hit; in the whole collection about 3.5% have one here.
SMILES,MITF inh,GPR151 activ,TEAD-YAP inh,FBW7 activator,GPR151 confirm,GPR119 ag
COc1cc(OC)cc(-c2nc(-c3ccccc3)no2)c1,16,-2,-5,0,·,·
Clc1ccc2nc(CSc3nncn3-c3ccccc3)cn2c1,1,5.1*,1,0,0,6
COC(=O)c1ccccc1NC(=O)NNC(=O)c1cc2ccccc2cc1O,8,2,1,0,·,·
CN(C(=O)c1cc2nc(-c3ccccc3)cc(-c3ccccc3)n2n1)C1CCCCC1,0,1,9,0,·,·
COc1ccccc1N1CCN(Cc2cc([N+](=O)[O-])c(O)c3ncccc23)CC1,28,-1,6,-1,·,·
CC(C)(C)C(=O)COc1ccc2c(C(F)(F)F)cc(=O)oc2c1,6,0,6,0,·,·
COc1cc(CN2CCN(c3ccccc3Cl)CC2)cc2c1OCO2,34,5.5*,8,0,1,11
COc1cc(CO)cc(Cl)c1OCc1ccccc1C#N,3,6.7*,1,0,0,-7
Cc1ccc(NC(=O)CSc2nc(=O)n(Cc3ccco3)c3c2CCC3)cc1F,-14,6.6*,2,0,-2,-18
O=C(NCc1cccc(C(F)(F)F)c1)c1cnc(-c2ccccc2)s1,1,7.6*,14,0,-1,-4
O=C(NCCO)C1CCCN(c2cccc3c2C(=O)N(C2CCCCCCC2)C3=O)C1 (stereo not given),-2,5.8*,-1,0,0,8
COc1cc(/C=N/N2C(C)CCCC2C)cc(Br)c1O (stereo not given),-12,8.2*,1,0,-1,-9
Clc1ccc(Cn2ncc3c(NCCN4CCOCC4)ncnc32)cc1,11,6.7*,-4,0,0,2
CCCCCCCCCCCCCC/C(C(=O)O)=C(\C)C(=O)O,15,9.5*,6,0,2,-4
COc1ccc(CC(=O)Nc2ncc3ccc(-c4cn[nH]c4)cc3c2C#N)cc1,0,-3,27,0,·,·
COC(=O)COc1ccc(CNC2CCCCCCC2)cc1,0,5.4*,3,0,0,4
CC1(C)C2CCC1(C)C(Nc1ccc(N)c([N+](=O)[O-])c1)(S(=O)(=O)O)C2[n+]1ccccc1 (stereo not given),4,5.6*,0,0,-1,-8
CC(C)n1cnc2c(NCc3nc4ccccc4[nH]3)nc(Nc3nc4ccccc4n3C)nc21,5,0,0,0,·,·
O=C1CCCCN1c1cccc(NS(=O)(=O)c2cc(F)ccc2F)c1,11,7.1*,12,1,3,6
O=C(Nc1nc(SCc2ccc(F)cc2)ns1)c1cc(F)c(F)cc1Cl,-1,8.4*,27,0,0,-5
CCN(CC)C(=O)Cn1nc2c3ccccc3nc(C)n2c1=O,-15,-1,-3,1,·,·
CCCCC(C(=O)OC)N1C(=O)c2cc(Cl)c(Cl)cc2C1=O (stereo not given),-2,7.6*,-1,0,0,5
Cc1ccccc1NC(=S)NNC(=O)/C=C/C(=O)O,-3,0,-7,0,·,·
CC(C)[C@@H]1NC(=O)[C@@H]2C[C@H](NCc3cn(C)nc3-c3ccccc3)CN2C1=O,-4,13*,-6,0,4,14
CCC(C)NCCOc1ccccc1I (stereo not given),23,5.4*,8,0,0,4
SMILES,MITF inh,GPR151 activ,TEAD-YAP inh,FBW7 activator,GPR151 confirm,GPR119 ag
CCOC(=O)c1c(NC(=O)/C=C/c2ccc(C)o2)sc(C)c1C,8,9.8*,2,0,0,4
O=C(CC(c1ccccc1)c1ccccc1)N1CCN(C(=O)c2ccco2)CC1,17,1,-3,0,·,·
CC1CCCN(C(=O)CSc2cccc[n+]2[O-])C1 (stereo not given),-8,-1,2,0,·,·
CC1(C)CC(=O)N(CC(=O)O)c2ccccc2S1(=O)=O,12,-2,7,0,·,·
O=C(Nc1c[nH]c(=O)[nH]c1=O)c1ccc(Oc2ccc(C(=O)Nc3c[nH]c(=O)[nH]c3=O)cc2)cc1,15,1,7,0,·,·
O=C(Nc1ccc(S(=O)(=O)NCc2ccccc2)cc1)N1CCCC1,1,7.0*,1,0,0,15
CCC(=O)Oc1cc2c(C(=O)OC(C)C)c(C)oc2cc1Br,-6,8.2*,-44,0,1,17
COCCNC(=S)Nc1cccc(S(=O)(=O)Nc2ccc(SC(F)F)cc2)c1,10,0,9,0,·,·
O=C(c1cc2sc3ccccc3c2s1)N1CCOCC1,5,0,-57,0,·,·
Cc1cccc(-c2nnc(SCC(=O)Nc3cc(Cl)ccc3O)o2)c1,17,-4,-39,0,·,·
O=C1NC(=S)NC(=O)C1=Cc1ccc(N2Cc3ccccc3C2)cc1,21,-1,9,0,·,·
CSc1nc2ccccc2c(=O)n1C1CCCCC1,2,5.3*,-6,0,0,9
COc1cc(NC(=O)c2cccc(-c3ccc(N4CCOCC4)nc3)c2)cc(OC)c1OC,9,-2,-42,0,·,·
NC(=O)C1(N2CCCCC2)CCN(C(=O)NC2CCCCC2)CC1,10,5.4*,5,0,0,6
O=C(N/C(=C\c1cccc([N+](=O)[O-])c1)C(=O)N1CCOCC1)c1ccco1,6,6.9*,4,0,1,4
CC(C)c1nc2ccc(-c3cnn(-c4cccc(CN5CCOCC5)c4)c3)cc2c(=O)[nH]1,-8,1,14,0,·,·
CCc1nnc(NC(=O)CCCOc2ccccc2C)s1,-3,12*,4,0,1,-2
COc1ccccc1C(=O)Nc1ccnn1C1CCN(Cc2cccc(F)c2)CC1,-10,6.6*,14,0,0,-6
O=C1/C(=C/c2cn[nH]c2-c2ccccc2)Sc2ccccc21,-6,0,-7,0,·,·
O=C(Nc1ccc(Cl)cc1)c1nn2c(C(F)(F)F)cc(-c3ccccc3)nc2c1Br,11,-1,-2,0,·,·
CC(C)(C)CC(=O)N1CCCC(c2nc3c(nnn3Cc3ccc(F)cc3)c(=O)[nH]2)C1 (stereo not given),3,1,-1,0,·,·
CCCNC(=O)c1cc(-c2ccc(Br)cc2)on1,-19,-1,-50,0,·,·

# Screens as filed in PubChem BioAssay.
